Bioassay records: PubChem, NMMLSC
Only some compounds are listed: those with a hit (about 1.3% of all), similar ones and a draw of the others.
AGP1-GFP MLPCN = yeast TOR pathway AGP1-GFP modulation; S. cerevisiae AGP1-GFP multiplex flow cytometry, 3 h; GFP as percent of DMSO wells; GFP response vs DMSO, % at 10 µM; 320,000 tested, 0.02% active; AID 2066;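 active means GFP response relative to DMSO above a set limit, near screen average plus 3 SD, cut at about 150% in these data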;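 further: median GFP channel fluorescence of the gated AGP1 strain per well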
MEP2 TOR yeast = yeast TOR pathway MEP2-GFP modulation; S. cerevisiae MEP2-GFP strain, flow cytometry GFP, 3 h; 100% = DMSO control level; GFP response vs DMSO, % at 10 µM; 330,000 tested, 0.51% active;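 active means GFP response versus DMSO above a set limit, roughly screen mean plus 3 SD, cut at about 180% in these data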;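 further: median GFP fluorescence of the barcode-gated MEP2-GFP cells per well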
LAP4 TOR yeast = modulators of TOR pathway LAP4-GFP in S. cerevisiae; GFP response vs DMSO, % at 10 µM; AID 2023; S. cerevisiae LAP4-GFP multiplex, flow cytometry GFP, 3 h; median GFP as percent of DMSO wells; 320,000 tested, 0.34% active;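 active means GFP response vs DMSO above a set limit, about the screen mean plus 3 SD, cut at about 150% in these data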
RPL19A TOR yeast = modulators of TOR pathway RPL19A-GFP in S. cerevisiae. S. cerevisiae RPL19A-GFP strain, flow cytometry, 3 h; active compounds read low. percent response vs DMSO, % at 10 µM. 330,000 tested, 0.3% active. AID 2025;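 active means percent response vs DMSO below 50%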;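 further: median channel GFP fluorescence of the barcoded RPL19A-GFP strain; ratio of sample median GFP to plate DMSO average so 100% = DMSO; lower means less RPL19A-GFP as with rapamycin TOR inhibition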
CIT2-GFP yeast = alters CIT2-GFP fluorescence in TOR pathway yeast screen. S. cerevisiae CIT2-GFP strain, flow cytometry, 3 h; 100 means same as DMSO wells. GFP response vs DMSO, % at 10 µM. 320,000 tested, 0.065% active;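 active means GFP response relative to DMSO above a set limit, near the screen mean plus 3 SD, cut at about 150% in these data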;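 further: ratio of well median GFP fluorescence to mean of DMSO wells on the plate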
Efflux pump mplx = antifungal efflux pump inhibition, Nile Red retention | S. cerevisiae Candida pump triplex | inhibition, % at 10 µM | 330,000 tested, 0.44% active | AID 485275;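 active means plate passing quality check with inhibition over a set limit, or well fluorescence over plate mean plus 4 SD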;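 further: Nile Red retained in pooled yeast measured as flow cytometry median fluorescence; 0% = buffer negative control and 100% = Enniatin B positive control; higher means more Nile Red kept so more efflux inhibition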
LAP4 cherry2 = yeast LAP4-GFP modulation, second cherry pick; shares compounds with LAP4 TOR yeast; S. cerevisiae LAP4-GFP strain, flow cytometry GFP, 3 h; GFP response vs DMSO, % at 10 µM; 590 tested, 20% active;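 active means GFP signal as percent of the solvent control above about 150%, meaning raised reporter expression, limit read from the data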;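 further: ratio of well median GFP fluorescence to plate DMSO mean so 100% = DMSO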
MEP2-GFP pick2 = second confirmation of modulators of TOR reporter MEP2-GFP in yeast | shares compounds with LAP4 TOR yeast | 590 tested, 10% active | GFP response vs DMSO, % at 10 µM | S. cerevisiae MEP2-GFP strain, flow cytometry GFP, 3 h;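 active means GFP signal above 150% of the solvent control wells, that is a rise of more than half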;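 further: median channel GFP fluorescence of all gated yeast cells per well; ratio of median GFP to plate DMSO average so 100% = DMSO level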
RPL19A-GFP pick2 = yeast RPL19A-GFP TOR reporter modulation, second cherry pick | S. cerevisiae RPL19A-GFP strain, flow cytometry GFP, 3 h; active compounds read low; 100% means same as DMSO wells | 590 tested, 3% active | shares compounds with LAP4 TOR yeast | AID 2623 | GFP response vs DMSO, % at 10 µM;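 active means under 65% GFP response relative to DMSO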;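 further: median GFP channel fluorescence per well over the all cells gate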
CIT2-GFP pick2 = reconfirmed modulator of CIT2-GFP TOR reporter in yeast; 590 tested, 8% active; S. cerevisiae CIT2-GFP strain, flow cytometry GFP, 3 h; DMSO control wells read 100%; shares compounds with LAP4 TOR yeast; GFP response vs DMSO, % at 10 µM;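 active means GFP response vs DMSO above about 150%, limit read from the data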;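 further: median green fluorescence per well over all gated yeast cells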
AGP1-GFP pick2 = second confirmation of modulators of TOR reporter AGP1-GFP in yeast; 590 tested, under 10 active; percent response vs DMSO, % at 10 µM; S. cerevisiae AGP1-GFP strain, flow cytometry GFP, 3 h; AID 2643; shares compounds with LAP4 TOR yeast;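 active means over 150 percent of DMSO response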;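 further: median GFP channel fluorescence over all cells without mother daughter split; sample median GFP divided by mean DMSO control so 100% equals DMSO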
s288c autofluor = counter-screen for compound autofluorescence in yeast s288c cells. shares compounds with LAP4 TOR yeast. S. cerevisiae s288c, 520 nm autofluorescence, flow cytometry, 3 h; active compounds read high; zero means same as solvent-only cells. fluorescence change (kMESF span) at 33 µM. 610 tested, under 10 active;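 active means fluorescence span over the dose series, or activity score, above about 33, limit read from the data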
The depositor's hits bear a star.

Screening Cc1cccc(C(=O)NCC(=O)N2CCC2)c1 returned AGP1-GFP MLPCN 447.0*, MEP2 TOR yeast active, LAP4 TOR yeast active, RPL19A TOR yeast 402.6, CIT2-GFP yeast active, Efflux pump mplx 1.1, LAP4 cherry2 100.0, MEP2-GFP pick2 99.8, RPL19A-GFP pick2 99.2, CIT2-GFP pick2 104.0 and AGP1-GFP pick2 99.1.
Screening Cc1cccc(NC(c2ccc(C)s2)c2ccc3ccc(C)nc3c2O)n1 (configuration not stated) returned AGP1-GFP MLPCN 79.8, MEP2 TOR yeast 89.9, LAP4 TOR yeast 176.5*, RPL19A TOR yeast 94.1, CIT2-GFP yeast 90.7, Efflux pump mplx 0.1 and s288c autofluor 0.5.
COc1ccc2nc(C)c(C(N)=O)cc2c1 was read as AGP1-GFP MLPCN inconclusive, MEP2 TOR yeast inconclusive, LAP4 TOR yeast inconclusive, RPL19A TOR yeast inconclusive, CIT2-GFP yeast 85.2 and Efflux pump mplx -0.2.
For COc1ccc(-c2ncncc2-c2csc(C)n2)c(O)c1OC the results were AGP1-GFP MLPCN 90.9, MEP2 TOR yeast 98.7, LAP4 TOR yeast 99.3, RPL19A TOR yeast 98.0, CIT2-GFP yeast 89.5 and Efflux pump mplx 0.2.
CC(C)Oc1ccc(C(=O)/C=C2/C(=O)Nc3ccccc32)cc1 was read as AGP1-GFP MLPCN 101.7, MEP2 TOR yeast 89.6, LAP4 TOR yeast 160.9*, RPL19A TOR yeast 89.1, CIT2-GFP yeast 86.7, Efflux pump mplx -0.1 and s288c autofluor 0.61.
For N#CC12C(N)=NC3(OCCO3)C1(C#N)C1=C(CCC1)NC2c1ccccc1 (configuration not stated) the results were AGP1-GFP MLPCN 99.8, MEP2 TOR yeast 103.5, LAP4 TOR yeast 98.7, RPL19A TOR yeast 97.2, CIT2-GFP yeast 98.8 and Efflux pump mplx 0.0.
CC1(C)C(=O)Nc2ccccc2N1C(=O)COc1ccccc1C#N was read as AGP1-GFP MLPCN 116.7, MEP2 TOR yeast 99.0, LAP4 TOR yeast 157.6*, RPL19A TOR yeast 86.8, CIT2-GFP yeast 92.4, Efflux pump mplx 0.1, LAP4 cherry2 100.2, MEP2-GFP pick2 99.6, RPL19A-GFP pick2 98.5, CIT2-GFP pick2 107.1 and AGP1-GFP pick2 99.3.
`NC(=O)c1c(NC(=O)c2ccccc2)sc2c1CCC2` gave AGP1-GFP MLPCN 85.2, MEP2 TOR yeast 97.4, LAP4 TOR yeast 92.7, RPL19A TOR yeast 96.4, CIT2-GFP yeast 93.8 and Efflux pump mplx 0.0.
Screening COc1ccc(N2CC(C(=O)NC3CCSC3=O)CC2=O)cc1 (configuration not stated) returned AGP1-GFP MLPCN 91.8, MEP2 TOR yeast 95.6, LAP4 TOR yeast 91.5, RPL19A TOR yeast 95.3, CIT2-GFP yeast 103.3 and Efflux pump mplx 0.1.
